Experimental findings from ChEMBL document CHEMBL3988442, “University of Dundee, Small-Polar-MMV Screening Library” (2021) are described below.

What all share (design): scale not given: direction of the effect not stated beside the values
Assay [1] addresses Protein translocase subunit SecA (Escherichia coli (strain K12)) (UniProt P10408). Briefly: Assay to Identify E. coli SecA ATPase Inhibitors. The assay is classed as functional. Conditions: 30 µM.
The target of assay [2] is T1, Ubiquitin-activating enzyme e1, putative (Leishmania donovani (strain BPK282A1)) (UniProt E9BSI1).
T1 sequence (whole entry): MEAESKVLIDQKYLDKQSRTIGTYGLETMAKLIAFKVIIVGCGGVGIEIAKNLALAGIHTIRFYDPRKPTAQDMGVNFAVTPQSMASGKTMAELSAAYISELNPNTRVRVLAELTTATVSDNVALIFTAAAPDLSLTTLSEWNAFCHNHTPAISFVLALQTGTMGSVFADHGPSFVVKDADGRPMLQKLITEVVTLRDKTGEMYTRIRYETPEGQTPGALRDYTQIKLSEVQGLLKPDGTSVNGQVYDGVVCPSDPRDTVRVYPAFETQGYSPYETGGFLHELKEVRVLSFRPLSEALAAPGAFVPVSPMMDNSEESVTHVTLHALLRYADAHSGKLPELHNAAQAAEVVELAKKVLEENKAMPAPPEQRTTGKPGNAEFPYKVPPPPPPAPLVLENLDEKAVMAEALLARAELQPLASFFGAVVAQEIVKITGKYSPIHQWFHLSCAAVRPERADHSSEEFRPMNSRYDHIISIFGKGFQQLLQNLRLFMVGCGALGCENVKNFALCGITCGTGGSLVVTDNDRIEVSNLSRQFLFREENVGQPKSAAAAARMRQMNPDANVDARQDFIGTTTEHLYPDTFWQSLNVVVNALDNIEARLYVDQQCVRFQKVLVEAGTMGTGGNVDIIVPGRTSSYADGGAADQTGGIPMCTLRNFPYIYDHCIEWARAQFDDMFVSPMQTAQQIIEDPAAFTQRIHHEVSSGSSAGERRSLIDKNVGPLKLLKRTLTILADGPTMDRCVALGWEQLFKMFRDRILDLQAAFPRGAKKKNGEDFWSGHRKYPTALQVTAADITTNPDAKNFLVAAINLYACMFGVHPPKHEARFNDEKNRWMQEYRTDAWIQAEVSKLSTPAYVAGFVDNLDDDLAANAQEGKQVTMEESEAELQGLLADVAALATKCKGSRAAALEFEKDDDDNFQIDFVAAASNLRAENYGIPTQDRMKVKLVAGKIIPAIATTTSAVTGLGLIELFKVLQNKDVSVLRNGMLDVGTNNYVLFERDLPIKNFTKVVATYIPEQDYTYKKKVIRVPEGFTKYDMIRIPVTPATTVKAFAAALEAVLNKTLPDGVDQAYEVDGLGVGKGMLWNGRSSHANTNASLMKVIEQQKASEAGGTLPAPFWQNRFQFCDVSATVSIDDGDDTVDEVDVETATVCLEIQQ
The assay is described as follows: Leishmania donovani Ubiquitin Activating Enzyme (LdE1). The assay is classed as functional. Particulars: 30 µM.

For assay [3], the target named is AMP-activated protein kinase, AMPK (Homo sapiens) (UniProt P54646+O43741+P54619+Q9UGJ0+Q9Y478+Q13131+Q9UGI9). Briefly: AMP-dependent Kinase enzyme assay. An in vitro enzyme assay that detects ADP turnover that is directly proportional to AMPK activity. This uses naive AMPK that is activated during the assay with MK-8722. The format is functional. Conditions: 30 µM.

In assay [4] the target is Sialic acid-binding Ig-like lectin 9 (Homo sapiens) (UniProt Q9Y336). The assay is described as follows: Hs-Siglec9 ALPHAscreen SOP 20170721. Particulars: 10 µM. A general note: Alpha assays give light when donor and acceptor beads are brought close together.
Sequence of Sialic acid-binding Ig-like lectin 9 (Homo sapiens) (Q9Y336 whole entry): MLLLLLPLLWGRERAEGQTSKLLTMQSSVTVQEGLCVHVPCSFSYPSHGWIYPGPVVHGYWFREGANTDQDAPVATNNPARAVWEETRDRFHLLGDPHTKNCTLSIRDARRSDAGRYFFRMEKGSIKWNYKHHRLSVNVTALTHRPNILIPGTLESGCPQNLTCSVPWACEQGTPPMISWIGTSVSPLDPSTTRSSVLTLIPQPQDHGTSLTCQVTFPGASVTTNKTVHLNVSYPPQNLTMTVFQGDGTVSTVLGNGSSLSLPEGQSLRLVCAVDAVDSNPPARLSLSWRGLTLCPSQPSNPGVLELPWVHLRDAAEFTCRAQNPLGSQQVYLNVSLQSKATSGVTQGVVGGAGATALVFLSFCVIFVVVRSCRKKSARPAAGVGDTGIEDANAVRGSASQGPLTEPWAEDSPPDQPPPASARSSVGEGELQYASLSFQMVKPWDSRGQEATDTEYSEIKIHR
The next assay has as its system Trypanosoma cruzi. Briefly: Trypanosoma cruzi phosphomannomutase and mannose-1-phosphate guanylyltransferase assay. The assay is classed as functional. Conditions: 10 µM.
Assay [5] concerns the target T2, Arginase-2, mitochondrial (Homo sapiens) (UniProt P78540).
T2 sequence (whole entry): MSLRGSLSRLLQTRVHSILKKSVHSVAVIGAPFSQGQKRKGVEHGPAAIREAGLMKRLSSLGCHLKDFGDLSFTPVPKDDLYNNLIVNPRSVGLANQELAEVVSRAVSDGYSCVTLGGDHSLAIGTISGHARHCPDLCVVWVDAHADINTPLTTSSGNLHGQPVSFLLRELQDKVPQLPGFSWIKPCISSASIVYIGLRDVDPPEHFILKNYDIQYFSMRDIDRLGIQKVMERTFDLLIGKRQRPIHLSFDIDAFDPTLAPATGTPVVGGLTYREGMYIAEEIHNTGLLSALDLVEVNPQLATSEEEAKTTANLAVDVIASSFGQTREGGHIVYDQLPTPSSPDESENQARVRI
Briefly: in vitro enzyme assay to detect the production of urea directly proportional to the activity of Arginase II. Further: in the data most compounds retested in dose-response had high values. The format is functional. Conditions: 33.3 µM.

Assay [6] addresses T3, Proteasome subunit beta (Trypanosoma cruzi) (UniProt O96673).
T3 sequence (whole entry): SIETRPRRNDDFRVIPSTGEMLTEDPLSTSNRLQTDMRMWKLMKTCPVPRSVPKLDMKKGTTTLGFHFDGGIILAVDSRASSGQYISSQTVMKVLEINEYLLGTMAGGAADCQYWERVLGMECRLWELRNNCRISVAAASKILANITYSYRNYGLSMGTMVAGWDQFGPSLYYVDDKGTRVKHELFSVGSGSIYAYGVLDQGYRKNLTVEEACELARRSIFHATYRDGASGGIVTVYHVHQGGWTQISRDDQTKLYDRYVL
Briefly: Trypanosoma cruzi proteasome chymotrypsin-like activity (TcProtChymo) assay. Further: in the data most compounds retested in dose-response had high values. The assay is classed as functional. Conditions: 9.37 µM.

The species entered for another assay is Homo sapiens. Briefly: To identify inhibition of the IFN signalling (Jak-Stat) pathway via expression of an eGFP reporter gene under the control of an IFN-stimulated response element (ISRE) containing MxA promoter. The assay is classed as functional. Conditions: 30 µM.
Assay [7] deals with T4, Tyrosyl-tRNA synthetase, putative (Trypanosoma cruzi (strain CL Brener)) (UniProt Q4DSP6).
T4 sequence (whole entry): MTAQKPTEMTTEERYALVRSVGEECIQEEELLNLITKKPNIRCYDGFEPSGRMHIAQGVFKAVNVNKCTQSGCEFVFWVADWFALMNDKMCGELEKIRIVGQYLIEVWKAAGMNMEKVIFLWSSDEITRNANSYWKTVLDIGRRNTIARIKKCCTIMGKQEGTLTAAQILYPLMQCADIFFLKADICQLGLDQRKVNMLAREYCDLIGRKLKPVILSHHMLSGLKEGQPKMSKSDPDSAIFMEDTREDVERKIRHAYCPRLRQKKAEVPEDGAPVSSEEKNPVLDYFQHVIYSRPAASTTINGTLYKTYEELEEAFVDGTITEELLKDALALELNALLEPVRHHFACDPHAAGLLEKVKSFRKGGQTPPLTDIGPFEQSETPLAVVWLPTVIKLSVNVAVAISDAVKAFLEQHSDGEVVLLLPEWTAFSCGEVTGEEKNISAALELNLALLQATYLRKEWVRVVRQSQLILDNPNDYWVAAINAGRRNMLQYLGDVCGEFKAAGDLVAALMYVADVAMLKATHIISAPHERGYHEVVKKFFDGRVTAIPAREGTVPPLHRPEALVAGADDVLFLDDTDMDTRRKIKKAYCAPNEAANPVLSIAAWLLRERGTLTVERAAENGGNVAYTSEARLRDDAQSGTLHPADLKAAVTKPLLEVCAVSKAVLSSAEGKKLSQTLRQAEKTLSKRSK
The assay is described as follows: Trypanosoma cruzi tyrosyl tRNA synthetase (TcYRS) _High Tyrosine SOP. Further: in the data most compounds retested in dose-response had high values. Conditions: 30 µM. The assay is classed as functional.

Assay [8] addresses T4, Tyrosyl-tRNA synthetase, putative (Trypanosoma cruzi (strain CL Brener)). Briefly: Trypanosoma cruzi tyrosyl tRNA synthetase (TcYRS) SOP. The format is functional. Particulars: 30 µM.
The target of assay [9] is Chromo domain-containing protein 1 (Saccharomyces cerevisiae (strain ATCC 204508 / S288c) (Baker's yeast)) (UniProt P32657). The assay is described as follows: ScCHD-1 Enzyme Inhibition Assay. Further: in the data most compounds retested in dose-response had high values. Conditions: 30 µM. The assay is classed as functional.
Sequence of Chromo domain-containing protein 1 (Saccharomyces cerevisiae (strain ATCC 204508 / S288c) (Baker's yeast)) (P32657 whole entry, the tested form may be a part): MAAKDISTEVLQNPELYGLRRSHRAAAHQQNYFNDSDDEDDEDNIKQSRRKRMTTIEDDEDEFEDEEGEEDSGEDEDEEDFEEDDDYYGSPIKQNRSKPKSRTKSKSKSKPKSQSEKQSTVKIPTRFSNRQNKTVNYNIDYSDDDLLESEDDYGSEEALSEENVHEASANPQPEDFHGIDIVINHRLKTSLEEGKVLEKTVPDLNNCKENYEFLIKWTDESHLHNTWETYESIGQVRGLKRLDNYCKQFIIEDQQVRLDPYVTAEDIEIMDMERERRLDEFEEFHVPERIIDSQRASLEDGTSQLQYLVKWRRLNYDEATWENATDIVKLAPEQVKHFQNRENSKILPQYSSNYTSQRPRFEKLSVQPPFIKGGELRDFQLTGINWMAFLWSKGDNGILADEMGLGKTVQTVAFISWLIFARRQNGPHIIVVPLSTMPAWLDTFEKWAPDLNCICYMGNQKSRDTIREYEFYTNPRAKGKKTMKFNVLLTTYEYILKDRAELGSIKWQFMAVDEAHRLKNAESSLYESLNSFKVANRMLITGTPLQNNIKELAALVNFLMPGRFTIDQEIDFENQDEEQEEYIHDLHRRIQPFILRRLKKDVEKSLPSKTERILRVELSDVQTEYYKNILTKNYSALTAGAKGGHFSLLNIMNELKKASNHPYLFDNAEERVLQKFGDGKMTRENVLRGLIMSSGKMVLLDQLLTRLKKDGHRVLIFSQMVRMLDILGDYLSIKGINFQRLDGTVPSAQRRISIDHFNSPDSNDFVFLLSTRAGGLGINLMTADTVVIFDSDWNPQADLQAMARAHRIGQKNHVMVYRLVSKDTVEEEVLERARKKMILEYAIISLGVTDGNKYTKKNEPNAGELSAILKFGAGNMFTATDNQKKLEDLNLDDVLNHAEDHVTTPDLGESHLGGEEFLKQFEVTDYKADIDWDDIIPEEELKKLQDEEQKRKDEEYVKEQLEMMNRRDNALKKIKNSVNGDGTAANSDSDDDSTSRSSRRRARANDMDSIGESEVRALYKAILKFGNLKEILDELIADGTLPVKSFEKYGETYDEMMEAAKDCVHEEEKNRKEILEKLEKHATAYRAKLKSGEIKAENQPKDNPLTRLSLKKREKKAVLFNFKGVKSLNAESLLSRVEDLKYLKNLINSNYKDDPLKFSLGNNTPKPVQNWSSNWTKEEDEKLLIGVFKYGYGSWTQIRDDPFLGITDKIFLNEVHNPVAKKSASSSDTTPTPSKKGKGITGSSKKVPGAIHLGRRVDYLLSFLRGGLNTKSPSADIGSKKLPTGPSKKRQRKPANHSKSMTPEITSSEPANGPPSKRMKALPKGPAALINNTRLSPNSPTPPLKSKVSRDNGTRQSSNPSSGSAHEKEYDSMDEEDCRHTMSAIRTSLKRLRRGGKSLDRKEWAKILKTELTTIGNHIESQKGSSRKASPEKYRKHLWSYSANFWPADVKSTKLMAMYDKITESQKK

For some of these results: Measured potencies and affinities stand elsewhere.

Sequence of Protein translocase subunit SecA (Escherichia coli (strain K12)) (P10408 whole entry): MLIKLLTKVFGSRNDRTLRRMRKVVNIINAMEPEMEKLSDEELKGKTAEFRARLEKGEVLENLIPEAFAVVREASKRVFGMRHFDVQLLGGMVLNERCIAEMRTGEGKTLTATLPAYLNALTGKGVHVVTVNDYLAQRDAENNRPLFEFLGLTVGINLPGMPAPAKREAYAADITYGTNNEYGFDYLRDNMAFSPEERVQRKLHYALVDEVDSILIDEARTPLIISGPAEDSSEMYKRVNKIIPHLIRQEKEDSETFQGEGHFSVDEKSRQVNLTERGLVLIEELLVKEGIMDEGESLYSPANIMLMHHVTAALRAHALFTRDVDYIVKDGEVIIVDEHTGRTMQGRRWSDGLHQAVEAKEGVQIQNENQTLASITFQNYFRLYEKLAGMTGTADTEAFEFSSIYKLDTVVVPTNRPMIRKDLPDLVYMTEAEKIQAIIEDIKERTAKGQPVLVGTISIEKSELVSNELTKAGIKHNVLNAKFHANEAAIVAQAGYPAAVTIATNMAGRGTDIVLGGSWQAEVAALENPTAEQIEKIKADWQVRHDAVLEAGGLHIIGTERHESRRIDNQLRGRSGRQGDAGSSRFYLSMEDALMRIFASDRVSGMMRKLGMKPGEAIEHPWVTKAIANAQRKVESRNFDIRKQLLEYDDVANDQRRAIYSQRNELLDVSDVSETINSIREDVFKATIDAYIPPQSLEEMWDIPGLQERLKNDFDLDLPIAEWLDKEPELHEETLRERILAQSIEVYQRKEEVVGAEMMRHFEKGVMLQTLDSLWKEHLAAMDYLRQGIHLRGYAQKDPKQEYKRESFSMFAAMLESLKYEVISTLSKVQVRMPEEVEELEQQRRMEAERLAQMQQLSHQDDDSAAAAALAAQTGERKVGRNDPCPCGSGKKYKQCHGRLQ

In the case of `CCc1ccc(CN2CCC3(CC2)CC(N2CCN(C)CC2)CO3)cc1` (stereo unspecified), the Percent Effect in assay [1] was -9.52%; in assay [2] it was 0%; in assay [3], 7.52%; in [4] it was 5.26%; in the assay with Trypanosoma cruzi it was -0.293%; in assay [5] it was -2.23%. The Percent Effect is 11.6% in assay [6]; -0.446% in the assay listed under Homo sapiens; 4.32% in [7]; 5.13% in assay [8]; 14% in assay [9].
As to `O=C1[C@H]2CN(c3ncccn3)C[C@H]2CN1Cc1ccncc1`, the Percent Effect in assay [1] was -4.5%; in assay [2], -2.7%; in assay [3] it was 1.46%; in assay [4], -4.76%; with Trypanosoma cruzi it was -2.34%; in assay [5] it was -0.417%. For the same compound, the Percent Effect in [6] is 3.97%; in the assay listed under Homo sapiens, -1.92%; in assay [7], 3.96%; in assay [8] it was -3.66%; in assay [9], -3.35%.
For the compound `O=C(CN1CCOC(Cn2cccn2)C1)Nc1nncs1` (stereo unspecified), the Percent Effect is -7.55% in assay [1]; 10.4% in [2]; -7.65% in assay [3]; -17.4% in assay [4]; 10.3% in the assay with Trypanosoma cruzi; -4% in assay [5]. Besides, the Percent Effect was 11.2% in assay [6]; 13.3% in the assay listed under Homo sapiens; 9.52% in assay [7]; 18.8% in assay [8]; -22.6% in assay [9].
As for `Cc1cccc(-c2nc(CN3CCc4cnc(C)nc4C3)no2)c1`, the Percent Effect in assay [1] is -6.65%; in assay [2] it was 7.79%; in assay [3], 64%; in assay [4], 10.5%; in the assay on Trypanosoma cruzi, 0.374%; in [5], 1.42%. Further, the Percent Effect in [6] was 0.169%; in the assay listed under Homo sapiens, -1.99%; in assay [7], 10.7%; in assay [8], 9.76%; in assay [9] it was -4.89%.
As for `CN(C)C(=O)CN1CCCCC1c1nc(N)ncc1-c1cccc(F)c1` (stereo unspecified), the Percent Effect in assay [1] is -4.39%; in assay [2] it was 21.3%; in assay [3] it was 1.75%; in [4], -10.4%; with Trypanosoma cruzi, 5.12%; in [5], -4.43%. For the same compound, the Percent Effect in assay [6] is 17.9%; in the assay filed under Homo sapiens it was 6.49%; in assay [7], 4.25%; in [8], 14.1%; in [9], -4.14%.
Regarding `Cn1cnc2c1C(COCC1CC1)CN(Cc1ccc3c(c1)OCO3)C2` (stereo unspecified), the Percent Effect in assay [1] is -5.21%; in assay [2], -2.7%; in assay [3] it was 15%; in [4] it was -2.11%; in the assay with Trypanosoma cruzi, -0.977%; in assay [5], -3.75%. The Percent Effect was 0.0845% in [6]; 12.3% in the assay filed under Homo sapiens; 2.97% in assay [7]; -1.22% in assay [8]; -2.11% in assay [9].
With `CCc1[nH]ncc1C(=O)N1CCCN(Cc2cnn(C(C)C)c2)CC1`, the Percent Effect in assay [1] is -1.61%; in [2] it was 29.7%; in assay [3], -18.5%; in [4], -5.54%; in the assay with Trypanosoma cruzi, 4.62%; in [5], -18%. The Percent Effect in assay [6] is 18.7%; in the assay listed under Homo sapiens, 24.4%; in [7], 3.45%; in assay [8], 13.6%; in assay [9] it was -9.88%.
Turning to `O=C(NCCCN1CCOCC1)c1cc(-c2ccc3c(c2)CCO3)n[nH]1`, the Percent Effect in assay [1] was -5.47%; in [2] it was -20%; in [3], -0.583%; in assay [4], 0.426%; in the assay on Trypanosoma cruzi it was 2.36%; in assay [5], -15%. The Percent Effect in assay [6] is 12.2%; in the assay listed under Homo sapiens, -4.93%; in assay [7] it was 1.06%; in [8], -2.56%; in assay [9], -5.21%.
In the case of `O=S(=O)(C1CC1)N1C[C@H]2CCC[C@@]2(COc2ccccn2)C1`, the Percent Effect in [1] was -0.747%; in assay [2] it was 14.7%; in assay [3], 2.3%; in [4] it was 3.09%; in the assay on Trypanosoma cruzi it was -4.32%; in assay [5], 5.81%. Further, the Percent Effect in [6] is 15.3%; in the assay listed under Homo sapiens, -6.25%; in [7], 3.17%; in assay [8], 10.3%; in assay [9], -5.69%.
On to `Cn1ccc(C(=O)NC2CCC23CCN(Cc2cccnc2)CC3)c1` (stereo unspecified), for which the Percent Effect in assay [1] was -1.54%; in assay [2], 2.74%; in [3], 5.78%; in assay [4], 0.617%; in the assay with Trypanosoma cruzi, 0%; in [5] it was 0.399%. The Percent Effect in assay [6] is 5.39%; in the assay filed under Homo sapiens, 2.32%; in assay [7], -1.04%; in [8] it was -3.7%; in assay [9], 0.517%.
On to `Cc1ccc(NC2CCN(C(=O)Cn3nc(C)cc3C)CC2)nn1`, for which the Percent Effect in [1] is -1.08%; in [2], 15.8%; in assay [3], -0.776%; in assay [4] it was 6.59%; in the assay with Trypanosoma cruzi, -0.376%; in [5], -0.766%. Moreover, the Percent Effect in assay [6] was 17.9%; in the assay filed under Homo sapiens it was 6.37%; in [7] it was 3.43%; in assay [8] it was 12.2%; in [9] it was -1.72%.
